Data on 29 compounds can be found in PubChem BioAssay (EPA / NIEHS).

Where “and” joins values, the source holds several entries; their conditions need not be identical. Equal values may be shown once. Inconclusive results are not listed. Some structures have more than one record in an assay (separate samples or runs), and their calls can disagree. Calls of active or inactive are those of the source. The calls were made as follows: active = hit-call score of the fitted dose curve at least 0.9, where 1 is the maximum; inconclusive = response in the unintended direction; inactive = score below 0.9.

The nature of this experiment: ACEA_AR_antagonist_AUC_viability: ACEA Biosciences xCELLigence Real-Time Cell Analysis on Androgen Receptor Antagonism for Viability (AID 2283776).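 Also: area under impedance growth curve at 80 h after dosing as viability; hits lower the growth signal relative to DMSO meaning cytotoxicity.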 The essentials:
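22Rv1 human prostate cancer cells were seeded on electrode plates, monitored overnight, then exposed to eight 1:4 dilutions from 100 uM final. Impedance-based growth kinetics at 80 h gave an AUC viability endpoint normalized to DMSO.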
Turning to `O=S1(=O)OC(c2cc(Br)c(O)c(Br)c2)(c2cc(Br)c(O)c(Br)c2)c2ccccc21`, the compound was called inactive.

Usually AC50 stands for the concentration giving half of the maximal activity seen. For `CC(C)N(C(=O)CCl)c1ccccc1`, the half-maximal activity concentration (AC50) was 16.6 µM (active). Take `CCN(CCO)CCO`: the result was inactive. Consider `O=C(N[C@H]1CN2CCC1CC2)c1ccc2c(c1)OCCO2`, for which the compound was called inactive. The same measure, in the same setting: for `O=C(CBr)c1ccc(O)cc1` the value was “inactive”. As to `O=C(O)C1(c2ccc3c(c2)OC[C@H](Cc2ccc(-c4ccccc4)cc2)[C@H]3O)CCCC1`, the outcome was inactive. As for `COCCl`, the compound was classed as inactive. For the compound `CC(=Cc1ccccc1)[N+](=O)[O-]`, the half-maximal activity concentration (AC50) was 6.31 µM (active). The same measure, in the same setting: with `C=CC(Cl)CCl` (stereo not given) the figure was 4.53 µM (active). As to `Nc1ccc(N)cc1`, the compound was called inactive. As for `CC(O)(CS(=O)(=O)c1ccc(F)cc1)C(=O)Nc1ccc(C#N)c(C(F)(F)F)c1` (stereo not given), the AC50 is 21.4 µM (active) and 9.65 µM (active).

Turning to `O=C(CCl)Nc1ccccc1`, the concentration at half-maximal activity (AC50) is 12.7 µM (active). On the same count and under the same terms, for `CCCCCCCCCCCCc1cccc(S(=O)(=O)O)c1` the value was 75 µM (active). With `Cc1cc(Cl)ccc1OCCCC(=O)O`, the outcome was inactive. For the compound `Clc1cccc(Cl)c1`, the outcome was inactive.

Regarding `O=c1nc(O)n(Cl)c(=O)n1Cl`, the outcome was inactive. For the compound `CCCCCCCCCCCCOS(=O)(=O)O`, the AC50 was 72.1 µM (active) and the compound was classed as inactive. For the compound `Oc1cc(Cl)c(Cl)cc1Cl`, the AC50 is 71.8 µM (active).

Turning to `Clc1cccc(Cl)c1Cl`, the outcome was inactive. Still for that read-out and setting: for `N#Cc1cccnc1` the value was “inactive”. Same read-out and setting: for `O=c1[nH]c(=O)n(Cl)c(=O)n1Cl` the value was “inactive”. `O=C(NC(=O)c1c(F)cccc1F)Nc1cc(Cl)c(OC(F)(F)C(F)C(F)(F)F)cc1Cl` (stereo not given): the AC50 is 5.68 µM (active).

Turning to `CCC[CH2][Sn]([CH2]CCC)([CH2]CCC)[CH2]CCC`, the half-maximal activity concentration (AC50) is 29.9 µM (active). For the compound `O=C(NC(=O)c1c(F)cccc1F)Nc1ccc(Cl)cc1`, the call was inactive.

`O=C1c2ccccc2C(=O)C1C(=O)C(c1ccccc1)c1ccc(Cl)cc1` (stereo not given): the AC50 was 24.6 µM (active). For the compound `COc1nn(C(=O)NS(=O)(=O)c2ccccc2OC(F)(F)F)c(=O)n1C`, the compound was called inactive. Still for that read-out and setting: for `CNC(=O)O/N=C/C(C)(C)S(C)(=O)=O` the value was “inactive”; for `N#CCC#N`, “inactive”; for `O=CCCl`, “inactive”.
